Assay [1] can be described thus: small molecules captured by biotinylated probe aFSTL3 – biochemical, small-molecule microarray, fluorescence 635/667, stem cell growth factor project, primary screen (AID 1064).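 Also: measures binding of the biotinylated anti-FSTL3 antibody to printed compounds.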 The note with it: higher = more signal.
Assay [2] in a line: binders from COS7 lysate, DM2A8 probe, primary screen, torsin A project, cell lysate, small-molecule microarray, fluorescence 635/667 (AID 1065). The note with it: higher = more signal, COS7 lysate expressing mutant human TOR1A.
Assay [3] is described as follows: small molecules captured by biotinylated probe aFGF2 – biochemical, small-molecule microarray, fluorescence 635/667, stem cell growth factor project, primary screen (AID 1067).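 Also: measures binding of biotinylated aFGF2 protein to printed compounds on slides; z-score merges feature fluorescence and signal-to-noise across triplicate slides.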 The note with it: higher = more signal.
Assay [4] can be described thus: small molecules captured by biotinylated probe aFGF10 – biochemical, small-molecule microarray, fluorescence 635/667, stem cell growth factor project, primary screen (AID 1071).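 Also: score merges 667 nm spot intensity and signal to noise from triplicate slides.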 The note with it: higher = more signal.
In assay [5] the target is Neurogenic locus notch homolog protein 2 (Homo sapiens) (UniProt Q04721). The assay can be described thus: small molecules binding Notch2 protein – biochemical, small-molecule microarray, 635 nm fluorescence, stem cell growth factors, primary screen (AID 1073). The note with it: higher = more signal.
In assay [6] the target is Pro-neuregulin-1, membrane-bound isoform (Homo sapiens) (UniProt Q02297). In words: small molecules binding neuregulin-1 protein – biochemical, small-molecule microarray, fluorescence 635/667, psychiatric disease protein project, primary screen (AID 1075).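 Also: score combines 667 nm spot fluorescence with signal to noise.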 The note with it: NRG1 binding, 635 nm fluorescence, higher = more signal.
For assay [7], the system named is Neuregulin-1 EGF-like domain. The assay can be described thus: small molecules binding NRG1 EGF domain – biochemical, small-molecule microarray, 635 nm fluorescence, primary screen (AID 1081).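 Also: binding of the protein to compounds printed on small-molecule microarray slides.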 The note with it: higher = more signal.
The nature of assay [8]: FRG1 expression reporter modulators in myotubes – cell-based, C2C12 myotubes, firefly/Renilla luciferase, luminescence, FRG1 inhibition for FSHD, primary screen (AID 1084). The note with it: FRG1 promoter luciferase, higher = more signal, called active from +8 up or from −8 down.
A short description of assay [9]: small molecules captured by biotinylated probe aFST – biochemical, small-molecule microarray, fluorescence 635/667, stem cell growth factor project, primary screen (AID 1086).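 Also: score merges 667 nm fluorescence with signal-to-noise of each printed compound spot.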 The note with it: higher = more signal.
Assay [10] is described as follows: binders of probe aHhip on microarray, primary screen, stem cell growth factor project, biochemical, small-molecule microarray, fluorescence 635/667 (AID 1087).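 Also: score merges spot fluorescence at 667nm with spot signal to noise ratio.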 The note with it: higher = more signal.
Assay [11] relates to PRMT1 (protein arginine N-methyltransferase 1). The assay can be described thus: small molecules binding arginine methyltransferase PRMT1 – biochemical, small-molecule microarray, 635 nm fluorescence, primary screen (AID 1088).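 Also: binding of Prmt1 protein to compounds spotted on small-molecule microarray slides.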 The note with it: higher = more signal.
A short description of assay [12]: growth effects on S. cerevisiae YJM789 – YJM789 clinical isolate, OD600, 24 h, basal, primary screen (AID 1089).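 Also: growth of clinical yeast isolate S. cerevisiae YJM 789 seeded 1000 cells per well; test concentration not given here.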 The note with it: higher = more signal, called active from +8 up or from −8 down.
The nature of assay [13]: S. pombe growth modifiers, basal conditions – strain 972, OD600, 24 h, no modulator, primary screen (AID 1090).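 Also: basal condition with compound alone and no growth modifier present; test concentration not given here.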 The note with it: S. pombe 972 growth, higher = more signal, called active from +8 up or from −8 down.
A short description of assay [14]: budding yeast growth modifiers under rapamycin – strain BY4716, OD600, 96 h, primary screen (AID 1091). Also: test concentration not given here. The note with it: S. cerevisiae BY4716 + rapamycin, higher = more signal, called active from +8 up or from −8 down.
For assay [15], the target named is Torsin-1A-interacting protein 2 (Homo sapiens) (UniProt Q8NFQ8). In words: small molecules binding lysate-expressed LULL1 – cell lysate, human LULL1 lysate, 635/667 nm fluorescence, primary screen (AID 1092).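 Also: probe is lysate of COS7 cells overexpressing human LULL1; score merges per-feature 667 nm fluorescence with signal-to-noise.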 The note with it: small-molecule microarray, hLULL1 lysate binding, 635 nm fluorescence; higher = more signal.
Assay [16] is described as follows: optical density change of DRC41 E. coli – strain DRC41, OD650, 24 h, E. coli filamentation project, primary screen (AID 1093).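 Also: MC1000 strain lacking acrAB efflux and sulA so SOS filamentation is blocked; test concentration not given here.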 The note with it: E. coli DRC41 growth, higher = more signal, called active from +8 up or from −8 down.
Assay [17] can be described thus: probe aLefty2 binding to arrayed compounds – biochemical, biotinylated probe, 635/667 nm fluorescence, primary screen (AID 1094).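 Also: score merges spot fluorescence near 667 nm with spot signal-to-noise ratio.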 The note with it: small-molecule microarray, higher = more signal.
The subject of assay [18] is Noggin (protein binding on small-molecule microarray). In words: small molecules binding Noggin protein – biochemical, 635/667 nm fluorescence, primary screen (AID 1095).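 Also: score merges 667 nm feature fluorescence with signal to noise over triplicate slides.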 The note with it: 635 nm fluorescence, higher = more signal.
The target in assay [19] is Neurogenic locus notch homolog protein 3 (Homo sapiens) (UniProt Q9UM47). The assay can be described thus: small molecules binding NOTCH3 protein – biochemical, 635/667 nm fluorescence, primary screen (AID 1096). The note with it: small-molecule microarray, 635 nm fluorescence, higher = more signal.
A short description of assay [20]: probe aEGFR binding to arrayed compounds – biochemical, biotinylated probe, 635/667 nm fluorescence, primary screen (AID 1097).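 Also: probe is a biotinylated anti-EGFR antibody binding compounds printed on slides; score combines fluorescence near 667 nm and signal to noise of each spot.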 The note with it: small-molecule microarray, higher = more signal.

Calls of active or inactive are those of the source.

Pro-neuregulin-1, membrane-bound isoform (Homo sapiens), sequence (Q02297 whole entry, looked up, the tested form may be a part, canonical isoform): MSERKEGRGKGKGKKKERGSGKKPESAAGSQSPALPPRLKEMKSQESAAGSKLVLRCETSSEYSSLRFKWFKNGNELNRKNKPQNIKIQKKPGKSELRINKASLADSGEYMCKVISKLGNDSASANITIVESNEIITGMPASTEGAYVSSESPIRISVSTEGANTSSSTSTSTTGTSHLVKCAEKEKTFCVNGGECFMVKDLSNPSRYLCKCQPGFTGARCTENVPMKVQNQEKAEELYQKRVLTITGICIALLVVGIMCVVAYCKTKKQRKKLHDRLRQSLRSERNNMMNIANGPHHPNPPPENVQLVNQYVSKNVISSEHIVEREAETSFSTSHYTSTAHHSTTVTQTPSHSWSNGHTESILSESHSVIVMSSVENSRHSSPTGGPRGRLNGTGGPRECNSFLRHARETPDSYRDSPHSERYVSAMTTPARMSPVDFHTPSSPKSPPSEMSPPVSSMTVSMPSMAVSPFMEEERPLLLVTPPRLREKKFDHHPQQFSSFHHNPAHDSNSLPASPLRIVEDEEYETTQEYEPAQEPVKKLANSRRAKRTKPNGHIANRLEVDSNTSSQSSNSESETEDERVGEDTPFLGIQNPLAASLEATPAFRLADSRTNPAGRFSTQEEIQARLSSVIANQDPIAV
Neurogenic locus notch homolog protein 3 (Homo sapiens), sequence (Q9UM47 whole entry, looked up): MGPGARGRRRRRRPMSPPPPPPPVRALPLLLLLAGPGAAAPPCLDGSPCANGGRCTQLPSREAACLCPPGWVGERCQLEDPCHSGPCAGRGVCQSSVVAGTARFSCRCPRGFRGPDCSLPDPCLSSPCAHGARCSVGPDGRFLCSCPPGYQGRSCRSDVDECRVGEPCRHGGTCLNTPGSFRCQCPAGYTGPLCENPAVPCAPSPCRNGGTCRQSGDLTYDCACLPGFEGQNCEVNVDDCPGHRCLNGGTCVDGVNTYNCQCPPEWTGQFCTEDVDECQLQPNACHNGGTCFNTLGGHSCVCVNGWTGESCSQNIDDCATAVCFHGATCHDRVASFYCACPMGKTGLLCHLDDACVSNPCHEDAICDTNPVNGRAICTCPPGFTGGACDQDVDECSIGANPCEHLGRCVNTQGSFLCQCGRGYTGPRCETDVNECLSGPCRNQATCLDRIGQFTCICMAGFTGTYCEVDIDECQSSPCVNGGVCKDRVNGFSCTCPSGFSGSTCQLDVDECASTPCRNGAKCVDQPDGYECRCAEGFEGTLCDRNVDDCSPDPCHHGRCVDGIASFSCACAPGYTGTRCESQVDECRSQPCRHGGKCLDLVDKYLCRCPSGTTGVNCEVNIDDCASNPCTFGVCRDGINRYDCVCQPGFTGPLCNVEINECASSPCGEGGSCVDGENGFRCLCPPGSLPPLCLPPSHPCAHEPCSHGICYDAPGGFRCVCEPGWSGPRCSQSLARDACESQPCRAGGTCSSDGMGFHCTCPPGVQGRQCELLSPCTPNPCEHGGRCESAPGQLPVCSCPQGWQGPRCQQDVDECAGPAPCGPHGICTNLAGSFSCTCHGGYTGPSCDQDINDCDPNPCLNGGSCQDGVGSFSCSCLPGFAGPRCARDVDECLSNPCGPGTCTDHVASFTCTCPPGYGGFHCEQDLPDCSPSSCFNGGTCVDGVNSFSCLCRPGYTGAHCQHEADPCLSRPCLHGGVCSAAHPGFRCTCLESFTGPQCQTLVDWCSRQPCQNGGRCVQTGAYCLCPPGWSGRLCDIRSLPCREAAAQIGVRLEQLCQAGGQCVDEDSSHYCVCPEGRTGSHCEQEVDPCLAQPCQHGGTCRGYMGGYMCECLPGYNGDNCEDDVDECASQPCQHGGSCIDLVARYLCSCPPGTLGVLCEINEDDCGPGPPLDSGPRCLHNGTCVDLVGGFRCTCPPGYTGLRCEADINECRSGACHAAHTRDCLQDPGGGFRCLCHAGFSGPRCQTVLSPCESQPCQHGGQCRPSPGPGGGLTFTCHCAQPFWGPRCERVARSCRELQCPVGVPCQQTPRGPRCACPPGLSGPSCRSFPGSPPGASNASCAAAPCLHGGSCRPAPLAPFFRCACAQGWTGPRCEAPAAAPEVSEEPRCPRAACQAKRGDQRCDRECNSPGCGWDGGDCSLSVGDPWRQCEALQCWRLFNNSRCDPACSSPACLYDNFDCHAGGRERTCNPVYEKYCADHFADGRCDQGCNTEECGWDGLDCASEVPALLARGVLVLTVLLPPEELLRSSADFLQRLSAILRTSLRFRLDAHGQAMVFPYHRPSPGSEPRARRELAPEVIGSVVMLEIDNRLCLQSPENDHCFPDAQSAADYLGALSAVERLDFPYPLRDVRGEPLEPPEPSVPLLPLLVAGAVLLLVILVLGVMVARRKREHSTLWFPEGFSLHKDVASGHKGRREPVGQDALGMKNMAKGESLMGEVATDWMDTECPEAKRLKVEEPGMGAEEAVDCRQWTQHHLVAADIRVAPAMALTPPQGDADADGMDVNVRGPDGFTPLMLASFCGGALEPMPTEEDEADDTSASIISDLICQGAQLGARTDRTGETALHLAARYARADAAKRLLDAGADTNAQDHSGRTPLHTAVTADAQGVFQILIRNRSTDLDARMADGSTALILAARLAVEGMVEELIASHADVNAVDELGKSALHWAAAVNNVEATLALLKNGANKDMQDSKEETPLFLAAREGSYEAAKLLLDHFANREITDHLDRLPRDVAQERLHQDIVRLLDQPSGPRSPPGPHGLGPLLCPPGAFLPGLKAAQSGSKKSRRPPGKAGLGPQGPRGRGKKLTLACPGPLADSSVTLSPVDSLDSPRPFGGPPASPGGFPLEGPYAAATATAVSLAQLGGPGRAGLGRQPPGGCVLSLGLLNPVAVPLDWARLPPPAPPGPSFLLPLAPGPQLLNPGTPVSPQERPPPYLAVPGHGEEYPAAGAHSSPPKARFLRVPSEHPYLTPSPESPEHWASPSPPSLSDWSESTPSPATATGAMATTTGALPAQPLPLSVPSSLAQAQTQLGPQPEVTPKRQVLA
Torsin-1A-interacting protein 2 (Homo sapiens), sequence (Q8NFQ8 whole entry, looked up): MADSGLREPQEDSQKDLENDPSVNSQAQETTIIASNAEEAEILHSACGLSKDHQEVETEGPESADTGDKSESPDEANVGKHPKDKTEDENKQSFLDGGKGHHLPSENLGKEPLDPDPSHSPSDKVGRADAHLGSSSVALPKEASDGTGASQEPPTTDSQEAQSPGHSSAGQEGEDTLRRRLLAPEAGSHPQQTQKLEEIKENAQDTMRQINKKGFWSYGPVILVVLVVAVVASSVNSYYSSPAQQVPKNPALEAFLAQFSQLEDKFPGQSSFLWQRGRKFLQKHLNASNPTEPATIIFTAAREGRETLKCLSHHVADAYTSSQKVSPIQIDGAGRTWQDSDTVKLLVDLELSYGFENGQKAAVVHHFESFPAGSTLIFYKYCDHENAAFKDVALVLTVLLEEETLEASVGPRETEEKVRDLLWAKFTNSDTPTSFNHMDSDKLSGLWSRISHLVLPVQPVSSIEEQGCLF

For the molecule `CC(C)[Si](C#C[Si](C(C)C)(C(C)C)C(C)C)(O[C@H](C)c1cn(Cc2ccccc2)nn1)C(C)C`, the composite z-score was -0.169 in [1]; 0.209 in assay [2]; -0.106 in assay [3]; 0.422 in assay [4]; 0.795 in assay [5]; 0.566 in assay [6]. The composite z-score in [7] is 0.938; in assay [9], 0.372; in assay [10], -0.337; in assay [11], 1.04; in assay [15], 1.92; in assay [17], -0.0936. Moreover, the composite z-score in assay [18] amounted to 0.369; in [19] it was 0.928; in assay [20], 0.0026. Also, the z-score is -1.66 (inactive) in [8]; 0.319 (inactive) in [12]; 0.497 (inactive) in [13]; -0.109 (inactive) in [14]; 1.32 (inactive) in assay [16].
With `C=CCOC(=O)[C@H]1[C@@H]2C(=O)O[C@@H](c3ccccc3)[C@@H](c3ccccc3)N2[C@@H](c2ccc(OCCOC(=O)[C@H]3C[C@H]4C(=O)N[C@@H](CCCCN(C)C)C(=O)N4[C@H]3c3cccc(OCCO)c3)cc2)[C@]12C(=O)Nc1ccc(I)cc12`, the composite z-score is -0.756 in assay [1]; 0.67 in assay [2]; -0.0659 in assay [3]; 0.527 in [4]; 0.914 in assay [5]; 0.605 in assay [6]. For the same molecule, the composite z-score in assay [7] is 1.3; in [9] it was 0.405; in [10], -0.179; in assay [11], 1.54; in assay [15] it was 2.84; in assay [17], -0.129. Besides, the composite z-score in assay [18] is 1.67; in [19], 1.06; in assay [20], -0.15. Also, the z-score in assay [8] was 0.0721 (inactive); in [12] it was 1.71 (inactive); in assay [13], -1.05 (inactive); in [14] it was 1.71 (inactive); in [16] it was -1.36 (inactive).
Turning to `CC(C)(C)OC(=O)CC[C@]1(C(=O)NCCN2CCOCC2)COC(c2ccc(OCCCO)cc2)=N1`, the composite z-score in assay [1] was -0.254; in [2], 0.883; in [3], 0.0569; in assay [4], 0.691; in assay [5] it was 0.361; in [6] it was 1.33. For the same molecule, the composite z-score in assay [7] is 1.41; in [9] it was 0.519; in [10], 0.0623; in assay [11], 1.47; in [15] it was 3.4; in assay [17], -0.0984. The composite z-score was 1.05 in [18], 1.03 in [19] and -0.0656 in [20]. Further, the z-score in [8] is -0.783 (inactive); in [12] it was 0.57 (inactive); in assay [13], 0.41 (inactive); in assay [14] it was -0.342 (inactive); in [16], 0.99 (inactive).
As to `[N-]=[N+]=Nc1ccccc1[C@H]1OC(c2ccc(OCCCO)cc2)=N[C@@]1(Cc1ccccc1)C(=O)N1CCOCC1`, the composite z-score in assay [1] was found to be 0.875; in assay [2], 0.992; in assay [3] it was 0.184; in [4], 0.698; in [5], 1.57; in [6], 1.84. Moreover, the composite z-score came to 1.22 in assay [7]; 1.52 in assay [9]; 0.0873 in assay [10]; 1.46 in assay [11]; 3.23 in [15]; 0.275 in assay [17]. In addition, the composite z-score amounted to 0.449 in assay [18], 1.15 in assay [19] and 0.0881 in assay [20]. Besides, the z-score is -1.6 (inactive) in assay [8]; -1.44 (inactive) in [12]; -1.02 (inactive) in assay [13]; 1.91 (inactive) in assay [14]; 0.551 (inactive) in [16].
For `NC(=O)N1C(=O)C2C(C1=O)C1C=C(CCCO)C2C(C2CC2)N1Cc1cc2c(cc1Br)OCO2` (stereo not given), the composite z-score in assay [1] is 0.225; in assay [2], -0.13; in assay [3], -0.093; in assay [4], -0.33; in assay [5], -0.191; in assay [6] it was 0.946. The composite z-score in [7] is 0.982; in assay [9], 0.0364; in assay [10], -0.0994; in assay [11], -0.918; in [15], 1.36; in assay [17] it was -0.0778. The composite z-score was -0.0543 in assay [18], 0.325 in [19] and -0.13 in [20]. Besides, the z-score in [8] is -0.472 (inactive); in [12], -1.07 (inactive); in [13], -0.435 (inactive); in assay [14], -1.22 (inactive); in [16] it was -0.331 (inactive).
